# Key:
# Experiment in all cases: SPOT peptide array binding signal intensity (averaged, normalized) (arbitrary units (background-subtracted, floor 0; scale differs between SH3 domains)); higher = stronger binding of the SH3 domain to the peptide
# [1] = molecular target: AgAbp1
# Outline: (§1)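 Spot intensities were captured after detection with anti-GST antibody, an HRP-linked anti-mouse secondary and luminol, and quantified with Genespotter. The probes were GST-fused SH3 domains from four yeast species, produced in E. coli BL21(DE3), purified on glutathione Sepharose and incubated at 10 μg/ml overnight at 4°C on cellulose-bound synthetic 15-mer peptides with cysteines replaced by serines. Binding signal is the normalized, background-subtracted spot intensity averaged over replicates, and its arbitrary units differ between domains.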
# [2] = molecular target: AgBbc1
# Outline: as §1
# [3] = molecular target: AgBem1-D1
# Outline: as §1
# [4] = molecular target: AgBzz1-D1
# Outline: as §1
# [5] = molecular target: AgBzz1-D2
# Outline: as §1
# [6] = molecular target: AgCyk3
# Outline: as §1
# [7] = molecular target: AgFus1
# Outline: as §1
# [8] = molecular target: AgHof1
# Outline: as §1
# [9] = molecular target: AgHse1
# Outline: as §1
# [10] = molecular target: AgLsb1
# Outline: as §1
# [11] = molecular target: AgLsb4
# Outline: as §1
# [12] = molecular target: AgMyo5
# Outline: as §1
# [13] = molecular target: AgNbp2
# Outline: as §1
# [14] = molecular target: AgRvs167
# Outline: as §1
# [15] = molecular target: AgSho1
# Outline: as §1
# [16] = molecular target: AgSla1-D1-D2
# Outline: as §1
# [17] = molecular target: AgSla1-D3
# Outline: as §1
# [18] = molecular target: CaAbp1-D1
# Outline: as §1
# [19] = molecular target: CaAbp1-D2
# Outline: as §1
# [20] = molecular target: CaBbc1
# Outline: as §1
# [21] = molecular target: CaBem1-D1
# Outline: as §1
# [22] = molecular target: CaBzz1-D1
# Outline: as §1
# [23] = molecular target: CaBzz1-D2
# Outline: as §1
# [24] = molecular target: CaCyk3
# Outline: as §1
# [25] = molecular target: CaFus1
# Outline: as §1
# [26] = molecular target: CaHof1
# Outline: as §1
# [27] = molecular target: CaHse1
# Outline: as §1
# [28] = molecular target: CaLsb1
# Outline: as §1
# [29] = molecular target: CaLsb4
# Outline: as §1
# [30] = molecular target: CaMyo5
# Outline: as §1
# [31] = molecular target: CaNbp2
# Outline: as §1
# [32] = molecular target: CaRvs167
# Outline: as §1
# [33] = molecular target: CaRvs167-3
# Outline: as §1
# [34] = molecular target: CaSho1
# Outline: as §1
# [35] = molecular target: CaSla1-D1-D2
# Outline: as §1
# [36] = molecular target: CaSla1-D3
# Outline: as §1
# [37] = molecular target: ScAbp1
# Outline: as §1
# [38] = molecular target: ScBbc1
# Outline: as §1
# [39] = molecular target: ScBem1-D1
# Outline: as §1
# [40] = molecular target: ScBzz1-D1
# Outline: as §1
# [41] = molecular target: ScBzz1-D2
# Outline: as §1
# [42] = molecular target: ScCyk3
# Outline: as §1
# [43] = molecular target: ScFus1
# Outline: as §1
# [44] = molecular target: ScHof1
# Outline: as §1
# [45] = molecular target: ScHse1
# Outline: as §1
# [46] = molecular target: ScLsb1
# Outline: as §1
# [47] = molecular target: ScLsb2
# Outline: as §1
# [48] = molecular target: ScLsb3
# Outline: as §1
# [49] = molecular target: ScLsb4
# Outline: as §1
# [50] = molecular target: ScMyo3
# Outline: as §1
# [51] = molecular target: ScMyo5
# Outline: as §1
# [52] = molecular target: ScNbp2
# Outline: as §1
# [53] = molecular target: ScPex13
# Outline: as §1
# [54] = molecular target: ScRvs167
# Outline: as §1
# [55] = molecular target: ScSho1
# Outline: as §1
# [56] = molecular target: ScSla1-D1-D2
# Outline: as §1
# [57] = molecular target: ScSla1-D3
# Outline: as §1
# [58] = molecular target: SpAbp1-D1
# Outline: as §1
# [59] = molecular target: SpBbc1
# Outline: as §1
# [60] = molecular target: SpBzz1-D1
# Outline: as §1
# [61] = molecular target: SpBzz1-D2
# Outline: as §1
# [62] = molecular target: SpCyk3
# Outline: as §1
# [63] = molecular target: SpHof1
# Outline: as §1
# [64] = molecular target: SpHof1-2
# Outline: as §1
# [65] = molecular target: SpHof1-3
# Outline: as §1
# [66] = molecular target: SpHse1
# Outline: as §1
# [67] = molecular target: SpLsb1
# Outline: as §1
# [68] = molecular target: SpLsb4
# Outline: as §1
# [69] = molecular target: SpMyo1
# Outline: as §1
# [70] = molecular target: SpNbp2
# Outline: as §1
# [71] = molecular target: SpPex13
# Outline: as §1
# [72] = molecular target: SpRvs167
# Outline: as §1
# [73] = molecular target: SpSla1-D1-D2
# Outline: as §1
# [74] = molecular target: SpSla1-D3
# Outline: as §1
binder,measurement,setting,value
ITHRLRISIPGITGR,SPOT peptide array binding signal intensity,[1],4.5
same,SPOT peptide array binding signal intensity,[2],199
same,SPOT peptide array binding signal intensity,[3],314
same,SPOT peptide array binding signal intensity,[4],121
same,SPOT peptide array binding signal intensity,[5],236
same,SPOT peptide array binding signal intensity,[6],10
same,SPOT peptide array binding signal intensity,[7],1770
same,SPOT peptide array binding signal intensity,[8],112
same,SPOT peptide array binding signal intensity,[9],580
same,SPOT peptide array binding signal intensity,[10],54.5
same,SPOT peptide array binding signal intensity,[11],687
same,SPOT peptide array binding signal intensity,[12],≤ 0
same,SPOT peptide array binding signal intensity,[13],101
same,SPOT peptide array binding signal intensity,[14],16.7
same,SPOT peptide array binding signal intensity,[15],329
same,SPOT peptide array binding signal intensity,[16],116
same,SPOT peptide array binding signal intensity,[17],6
same,SPOT peptide array binding signal intensity,[18],111
same,SPOT peptide array binding signal intensity,[19],39
same,SPOT peptide array binding signal intensity,[20],306
same,SPOT peptide array binding signal intensity,[21],84
same,SPOT peptide array binding signal intensity,[22],362
same,SPOT peptide array binding signal intensity,[23],226
same,SPOT peptide array binding signal intensity,[24],37.5
same,SPOT peptide array binding signal intensity,[25],2510
same,SPOT peptide array binding signal intensity,[26],1.75
same,SPOT peptide array binding signal intensity,[27],62.5
same,SPOT peptide array binding signal intensity,[28],5
same,SPOT peptide array binding signal intensity,[29],141
same,SPOT peptide array binding signal intensity,[30],20.8
same,SPOT peptide array binding signal intensity,[31],454
same,SPOT peptide array binding signal intensity,[32],636
same,SPOT peptide array binding signal intensity,[33],2400
same,SPOT peptide array binding signal intensity,[34],855
same,SPOT peptide array binding signal intensity,[35],28
same,SPOT peptide array binding signal intensity,[36],454
same,SPOT peptide array binding signal intensity,[37],23
same,SPOT peptide array binding signal intensity,[38],16.8
same,SPOT peptide array binding signal intensity,[39],44.5
same,SPOT peptide array binding signal intensity,[40],100
same,SPOT peptide array binding signal intensity,[41],442
same,SPOT peptide array binding signal intensity,[42],72
same,SPOT peptide array binding signal intensity,[43],2080
same,SPOT peptide array binding signal intensity,[44],2
same,SPOT peptide array binding signal intensity,[45],2140
same,SPOT peptide array binding signal intensity,[46],33.5
same,SPOT peptide array binding signal intensity,[47],22
same,SPOT peptide array binding signal intensity,[48],282
same,SPOT peptide array binding signal intensity,[49],20
same,SPOT peptide array binding signal intensity,[50],≤ 0
same,SPOT peptide array binding signal intensity,[51],1.5
same,SPOT peptide array binding signal intensity,[52],397
same,SPOT peptide array binding signal intensity,[53],50.2
same,SPOT peptide array binding signal intensity,[54],163
same,SPOT peptide array binding signal intensity,[55],2380
same,SPOT peptide array binding signal intensity,[56],267
same,SPOT peptide array binding signal intensity,[57],69
same,SPOT peptide array binding signal intensity,[58],91.5
same,SPOT peptide array binding signal intensity,[59],57.2
same,SPOT peptide array binding signal intensity,[60],486
same,SPOT peptide array binding signal intensity,[61],1
same,SPOT peptide array binding signal intensity,[62],30
same,SPOT peptide array binding signal intensity,[63],272
same,SPOT peptide array binding signal intensity,[64],31
same,SPOT peptide array binding signal intensity,[65],461
same,SPOT peptide array binding signal intensity,[66],625
same,SPOT peptide array binding signal intensity,[67],10.8
same,SPOT peptide array binding signal intensity,[68],108
same,SPOT peptide array binding signal intensity,[69],3
same,SPOT peptide array binding signal intensity,[70],802
same,SPOT peptide array binding signal intensity,[71],124
same,SPOT peptide array binding signal intensity,[72],115
same,SPOT peptide array binding signal intensity,[73],1
same,SPOT peptide array binding signal intensity,[74],6.5

# Source: the supplement of paper PMC4466140
